# Measurements published in PubChem BioAssay AID2540 (Sanford-Burnham Center for Chemical Genomics, 2010).
# Hit rate of the full screen: of about 330,000 compounds, about 4,100 (1.2%) were called active. Rule as the data show it: active = inhibition above about 50%; inactive = the rest. Shown is part of a subset that was picked to be rich in actives.
# Target: Sentrin-specific protease 8 (Homo sapiens) (UniProt Q96LD8)
# Assay: SENP8 protease inhibitors, primary screen, biochemical, luminescence (AID 2540)
# Settings: purified SENP8, Z-RLRGG-aminoluciferin cleavage, at 10 µM, active compounds read high
# Sentrin-specific protease 8 (Homo sapiens), sequence (Q96LD8 whole entry, looked up): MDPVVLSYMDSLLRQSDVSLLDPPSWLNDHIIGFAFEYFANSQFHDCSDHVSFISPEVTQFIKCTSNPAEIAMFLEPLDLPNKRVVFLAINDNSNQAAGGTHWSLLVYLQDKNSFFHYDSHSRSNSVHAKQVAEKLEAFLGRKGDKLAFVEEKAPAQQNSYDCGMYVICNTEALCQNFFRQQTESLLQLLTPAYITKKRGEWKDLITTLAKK
row,SMILES,inhibition
1,Cc1ccc(NC(=O)CC2C(=O)N(Cc3ccccc3)C(=S)N2NC(=O)c2cccc(F)c2)c(C)c1 (centres undefined),-4.05% (inactive)
2,Brc1ccccc1CN1CCC(Cc2ccccc2)CC1,3.24% (inactive)
3,CC1CN(C(=S)SCC(=O)c2ccccc2)CC(C)O1 (centres undefined),1.35% (inactive)
4,CCOc1ccc(C(O)Cc2nc3ccccc3n2C)cc1 (centres undefined),1.07% (inactive)
5,CC1(C)Cc2ccccc2-c2nnc(-c3cccc(O)c3)n21,-5.27% (inactive)
6,Cc1ccccc1-n1nnc2c(=O)oc3ccccc3c21,-6.33% (inactive)
7,CN1CC(c2ccccc2)C2(COc3ccccc3C2=O)C12C(=O)Nc1ccccc12 (centres undefined),0.36% (inactive)
8,COC(=O)[C@@H](NC(=O)NCc1cccc(OC)c1)C(C)C,0.612% (inactive)
9,O=C(COC(=O)/C=C/c1cn(-c2ccccc2)nc1-c1cccnc1)Nc1ccc(Cl)cc1Cl,-4.08% (inactive)
10,NC(=O)[C@H]1CC2(CC(c3cccc(NC(=O)[C@H]4CCC(=O)N4)c3)=NO2)CN1C(=O)c1ccccc1C(=O)c1ccccc1 (some centres undefined),2.84% (inactive)
11,O=C(O)/C=C/c1ccc2c(c1)OCCO2,1.06% (inactive)
12,Cc1cccnc1CCNC(=O)C1CCC(=O)N(Cc2cccc(F)c2)C1 (centres undefined),-1.77% (inactive)
13,CCn1c2ccccc2c2cc(NC(=O)Nc3ccc([N+](=O)[O-])cc3C)ccc21,-10.4% (inactive)
14,O=C(NCC(=O)N1CCN(c2ccccc2O)CC1)c1ccc2ccccc2c1,-4.96% (inactive)
15,CNc1nc(Nc2ccc(C)c(Cl)c2)nc(N)c1[N+](=O)[O-],96.8% (active)
16,O=C(/C=C/c1ccc2c(c1)OCO2)NCc1ccc(F)cc1,-4.04% (inactive)
17,O=C(CCNC(=O)c1ccccc1Cl)NCc1ccco1,-2.13% (inactive)
18,O=CN1CCN(C(=O)c2ccc(Br)o2)CC1,0.91% (inactive)
19,O=C(CSC(=S)N1CCOCC1)c1ccccc1,59.3% (active)
20,C#Cc1ccc([C@@H]2C=C(C(=O)O)O[C@H](OCCCCO)C2)cc1,-9.34% (inactive)
21,CCCCCN(C(=O)CCC(=O)OCCOc1ccc(OC)cc1)c1c(N)n(CCCC)c(=O)[nH]c1=O,6.98% (inactive)
22,O=C(Nc1cc2c3c(c1)CC(=O)N3CCC2)c1ccccc1F,3.3% (inactive)

row,SMILES,inhibition
1,CCn1nc(C)c(/C=N/NC(=O)Cc2ccc(Cl)cc2)c1C,-9.56% (inactive)
2,CC(=O)N1CCN(C(=O)c2cccc(S(=O)(=O)Nc3ccc(C)cc3)c2)CC1,-6.08% (inactive)
3,c1ccc2[nH]c(-c3nc4ccccc4[nH]3)nc2c1,92.4% (active)
4,CC(C)(C)C(=O)CSc1ccc(S(=O)(=O)N2CCCC2)cn1,0.226% (inactive)
5,O=C(Nc1ccc2ccccc2c1)/C(=C\c1ccc2c(c1)OCO2)NC(=O)c1ccco1,10.3% (inactive)
6,COc1ccc(/C=C2\CCc3ccccc3C2=O)c(OC)c1OC,-6.3% (inactive)
7,COc1ccc(Br)cc1CN(C)CC(=O)Nc1cc([N+](=O)[O-])ccc1OC,-6.64% (inactive)
8,COc1cccc2sc(Nc3nc(C)c(C(C)=O)s3)nc12,66.7% (active)
9,Cc1ccsc1C1C(C#N)=C(N)OC2=C1C(=O)CC(C)C2 (centres undefined),-10.3% (inactive)
10,O=C(N/N=C/c1sc(N2CCCCC2)nc1-c1cccs1)c1cccnc1,-8.56% (inactive)
11,Cc1ccc(OCc2nc3ccccc3n2C)cc1,51.5% (active)
12,Cc1ccc(C(=O)N/C(=C/c2cccnc2)C(=O)O)cc1,-10.8% (inactive)
13,Cc1cccc(C2=N/C(=C/c3cccs3)C(=O)O2)c1,-4.38% (inactive)
14,Cc1cc(C(=O)Nc2nnc(C3CC3)s2)c(C)s1,74.1% (active)
15,O=S(=O)(Nc1ccc2nc(N3CCOCC3)sc2c1)c1ccccc1,9% (inactive)
16,Cn1c(CCN2CCCCCC2)nc2cc(NC(=O)Nc3ccccc3)ccc21,1.11% (inactive)
17,CC/C(Cc1ccccc1)=N/NC(=O)CCn1nnc2ccccc21,2.91% (inactive)
18,CCCCC(CC)C(=O)Nc1ccc(Cl)cn1 (centres undefined),7.93% (inactive)
19,CC(C)CCN(C(=O)c1csnn1)C(C(=O)NC1CCCC1)c1ccccc1 (centres undefined),-0.251% (inactive)
20,COc1ccc(OC)c(NC(=O)c2cnn(-c3ccccc3Cl)c2NC(=O)c2ccco2)c1,7.71% (inactive)
21,CC(C)Cn1c(N)c(C(=O)NCc2cccs2)c2nc3ccccc3nc21,90% (active)
22,N#Cc1c(N2CCCCC2)nc(N)c2c(N)nc(SCC(=O)O)cc12,70.8% (active)

row,SMILES,inhibition
1,c1ccc(-c2cc(-c3ccccc3)[nH]n2)cc1,58.4% (active)
2,Cc1c(CC(=O)NCC(=O)NCC(=O)O)c(=O)oc2cc3oc4c(c3cc12)CCCC4,-13.4% (inactive)
3,CCNC(=S)N1CCN(CCN=CC2=C(O)CC(C)(C)CC2=O)CC1,-4.68% (inactive)
4,C=CCSc1nnc(Cn2c(=O)sc3ccccc32)n1C,-1.6% (inactive)
5,CC(C)CCN1CCN(C/C=C/c2ccco2)CC1CCO (centres undefined),4.76% (inactive)
6,O=C(Nc1ccc(O)cc1)c1ccc(NC(=O)c2ccco2)cc1,-13.6% (inactive)
7,COc1cccc(C(=O)Nc2ccc(N3CCCC3)cc2)c1,96.4% (active)
8,CC(C)Oc1ccc(Oc2ccc(C(F)(F)F)cn2)cc1,-8.39% (inactive)
9,O=c1c(-c2ccccc2)cnc2n1CCS2,6.64% (inactive)
10,CSCCC(NC(=O)COc1ccccc1)C(=O)OCCOc1ccc(Br)cc1 (centres undefined),-20.5% (inactive)
11,O=C1/C(=C/c2cccs2)SC(=S)N1C1CCS(=O)(=O)C1 (centres undefined),10.2% (inactive)
12,CC(=O)Nc1cccc(C(=O)OCC(=O)c2ccc3c(c2)OCO3)c1,67.1% (active)
13,O=C(OC1CCOC1=O)c1ccc(-c2nc3ccccc3s2)s1 (centres undefined),93.9% (active)
14,Cc1ccc(C)c(NC(=O)CN(C)C(=O)c2ccc3ncsc3c2)c1,-13.6% (inactive)
15,Cc1ccc(C)c(-n2c(SCC(=O)O)nc3sc4c(c3c2=O)CCCC4)c1,-9.61% (inactive)
16,O=C1c2ccccc2C(=O)N1Cc1cc(-c2ccccc2Cl)no1,2.3% (inactive)
17,COCCN(C(=O)CSCc1ccc(C)cc1)c1c(N)n(CC(C)C)c(=O)[nH]c1=O,-1.3% (inactive)
18,CC(=O)c1ccc(NC(=O)c2ccc3c(Cl)c4c(nc3c2)CCCC4)cc1,-0.476% (inactive)
19,Cc1ccn2cc(C(=O)NC3CCN(Cc4ccccc4)CC3)nc2c1,3.06% (inactive)
20,CN1CCN(C2Cc3ccc(Cl)cc3Sc3ccc(F)cc32)CC1 (centres undefined),-10.9% (inactive)
